The panel holds about 83,000 compounds, 20% with a hit somewhere; the sample as a whole holds those more often.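 Single-dose data. Exposure time 48 hours. Values below 10 considered active.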 A number with no mark means an inactive call. The source made the active and inactive calls.

The assay relates to OVCAR-3 ovarian. Description: NCI-60 one-dose screen, 48 h (100 = growth as untreated, 0 = no growth, -100 = all killed). The note with it: 10 µM unless noted. The protocol:
Growth inhibition of the OVCAR-3 human tumor cell line is measured as a screen for anti-cancer activity. Cells are grown in 96 well plates and exposed to the test compound for 48 hours. Compounds are tested at a single concentration, which is 10^-5 M for most compounds. The reported endpoint is percent growth (GI% or GIPRCNT), where numbers from 0 - 100% represent growth inhibition, and numbers from -100% - 0 represent cell death. For example, a value of 40 represents 60% growth inhibition. A value of 0 means no net growth occurred over the course of the experiment. A value of -40 indicates 40% of cells at the beginning of the experiment died by the end of the experiment. A value of -100 means all cells are dead at the end of the experiment.
NCI-60 Human Tumor Cell Lines Screen was performed using the standard one-dose NCI protocol, which is described in more detail at https://dtp.cancer.gov/discovery_development/nci-60/default.htm.
Compounds with GIPRCNT values below 10 were considered active. Activity score was based on GIPRCNT using the following formula: […]
Score is 0 for GIPRCNT values of 100 or above, 50 for GIPRCNT values of 0, and 100 for GIPRCNT values of -100.
Take `CC(=O)C1=C(O)C=C2Oc3c(C(=O)/C=C/c4cc(C(F)(F)F)cc(C(F)(F)F)c4)c(O)c(C)c(O)c3[C@]2(C)C1=O`: the growth is -50.5% (active).

Turning to `Cc1ccc(-c2nc(/C=N/Nc3cc(C)nc4ccc(Cl)cc34)c(C)o2)cc1`, the growth was -80.8% (active).

For `C=C1CC[C@@H]2[C@](C)(COC(C)=O)[C@H](OC(C)=O)CC[C@@]2(C)[C@@H]1CC(Nc1ccc(S(=O)(=O)Nc2nc(C)cc(C)n2)cc1)C1=CCOC1=O` (stereo not given in full), the growth was 44.8%.

`C=C1CCC2C3(C)COC(c4ccc(OC)cc4Br)OC3CCC2(C)C1/C=C/C1=CCOC1=O` (stereo not given): the growth was 80.8%.

Turning to `COc1ccc(C2Nc3ccccc3-n3cccc32)cc1` (stereo not given), the growth is 96.1%.

As for `NC1=CC(=O)C(=O)c2ccccc21`, the growth was 84.1%.

Turning to `O=C(Cc1ccccc1)c1ccc(Cl)cc1`, the growth was 111%.

On to `COc1cnc2c(c1)C(=O)c1c-2n(CCCN2CCCC2)c(=O)c2cc([N+](=O)[O-])ccc12`, for which the growth is -72.4% (active).

As for `O=C1C(=O)N(CCCCn2cc(CO)nn2)c2ccccc21`, the growth is 115%.

With `Cn1cc(-c2nc(-c3c[nH]c4ccccc34)cs2)c2cccnc21`, the growth was 7.04% (active).

With `Cc1cc(=O)oc2cc(Oc3nc(-c4ccc(Cl)cc4)cn4c(-c5ccc(Cl)cc5)cnc34)ccc12`, the growth was 107%.

On to `CCOC(=O)c1cnc2cc(Cl)c(F)cc2c1Nc1cccc(NS(C)(=O)=O)c1`, for which the growth is 102%.

Regarding `C/C(Cc1ccc(Cl)cc1)=C(\c1ccc(OCCN2CCCCCC2)cc1)c1ccc(OC(=O)C2CCCCC2)cc1`, the growth is 71.8%.

In the case of `C=C1CC2(OC1=O)C(=O)N(CCCCCCCN1C(=O)C3(CC(=C)C(=O)O3)c3ccccc31)c1ccccc12` (stereo not given), the growth was 3.44% (active).

Regarding `O=C(CN1CCOCC1)Nc1ccc(Cn2nnc3c2C(=O)c2nnn(Cc4ccc(NC(=O)CN5CCOCC5)cc4)c2C3=O)cc1`, the growth was -19% (active).

`CCOc1ccc(Nc2nc(-c3c(C)nc4ncccn34)cs2)cc1`: the growth was -20.9% (active).

As for `O=C1c2cccnc2C(=O)c2c1c(C(=O)OCCN1CCOCC1)c1ccccn21`, the growth is -6.91% (active).

`CC(C)n1cc2c(N)ncnc2n1`: the growth is 104%.

Take `CC[C@@H](C)OC(=O)c1nn(C(C)=O)c2ccccc12`: the growth is 112%.

Regarding `CCCCNC(=O)NS(=O)(=O)c1ccc(N2N=C(c3cc(C)ccc3C)CC2c2cc(OC)c(OC)c(OC)c2)cc1` (stereo not given), the growth is 53.3%.

Consider `O=C1c2cc3c(cc2-c2c1c1cc(Cl)c(Cl)cc1c(=O)n2C[C@H](O)CO)OCO3`, for which the growth was -54.2% (active).

Take `Cc1ccc(Nc2nc(N)nc(Nc3ccc4ccccc4c3)n2)cc1`: the growth is 8.67% (active).

With `O=[N+]([O-])c1c(F)cccc1Nc1cccc(F)c1`, the growth is 109%.

As for `O=c1c2cccc3c(Nc4ccccn4)ccc(c32)c2nc3ccccc3n12`, the growth was 70%.

As to `NC(N)=Nc1ccc(S(=O)(=O)O)cc1`, the growth is 129%.

For `COc1ccc(C(=O)c2sc3nc(-c4ccccc4OC)ccc3c2N)cc1OC`, the growth is 68.9%.

As for `S=c1[nH]nc(CSc2ncnc3c2c(-c2ccccc2)cn3-c2ccc(Cl)cc2)o1`, the growth was 101%.

In the case of `COc1ccc(-c2nn(-c3ccccc3)cc2/C=C2\SC(=O)NC2=O)cc1`, the growth is 110%.

Take `Cc1cc(-c2nc3ccccc3s2)ccc1NC(=O)COc1ccc(Cl)cc1`: the growth is 120%.

`Cc1ccc(-c2nc(/C=N/Nc3cc(C)nc4ccc(Br)cc34)c(C)o2)cc1`: the growth is -94.8% (active).

With `CN(C)c1ccc(C2Nc3ccccc3-n3cccc32)cc1` (stereo not given), the growth was 92.8%.

Regarding `CN(C)c1ccc(/C=C(\C#N)c2nc3ccccc3s2)cc1`, the growth is 119%.

Regarding `Nc1ccc2c(c1)C(=O)NC2=O`, the growth is 105%.

Take `NS(=O)(=O)c1ccc(-n2ncc3c(=O)[nH]c(CN4CCN(c5cc6c(cc5F)c(=O)c(C(=O)O)cn6C5CC5)CC4)nc32)cc1`: the growth was 107%.

As for `CC1=C(C)C(=O)OC([C@](C)(O)[C@]2(O)CC[C@@]3(O)[C@@H]4C[C@H]5O[C@]56CC=CC(=O)[C@]6(C)[C@H]4CC[C@]23COC(=O)c2ccc(C)o2)C1` (stereo not given in full), the growth is -96.2% (active).

Turning to `CC(C)(C)n1cc(-c2ccnc(NCCNS(=O)(=O)c3ccccc3)c2)c(-c2cccc(O)c2)n1`, the growth is 74.4%.

As to `COc1ccc(C/C(C)=C(\c2ccc(OCCN3CCCCCC3)cc2)c2ccc(OC(=O)C3CCCCC3)cc2)cc1`, the growth is 63.5%.

Turning to `CCOC(=S)SCc1ccc(Cl)cc1`, the growth is 94.4%.

In the case of `CN1CCN(Cc2ccc(NC(=O)c3cncc(C#Cc4cncc5nccnc45)c3)cc2C(F)(F)F)CC1`, the growth was 69.9%.

`O=C(Cn1cc(CN2C(=O)c3ccccc3S2(=O)=O)nn1)Nc1ccc([N+](=O)[O-])cc1Cl`: the growth is 105%.
